Measurements published in PubChem BioAssay (EPA / NIEHS).
Values joined by “and” are separate entries in the source; they are usually repeats but may differ in a detail not shown here. Identical values can stand only once. A structure can be active in one record and inactive in another. Active and inactive are the calls of the source. How the source made its calls: active means hit-call score of the fitted dose curve at least 0.9, where 1 is the maximum; inactive means score below 0.9.

Key:
[1] = ATG_M_61_CIS: Attagene CIS-FACTORIAL HepG2 Assay for M61 Transcription Factor (Internal Marker) (AID 2282937); settings: HepG2 Attagene CIS-FACTORIAL M61 internal marker reporter; actives raise or lower the signal
In short: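 Background-control endpoint: HepG2 cells with cis-regulated reporter constructs, 24 h exposure, reporter mRNA detected via fluorescent primer extension and capillary electrophoresis; values from bidirectional fitting with DMSO baseline.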

[2] = ATG_EGR_CIS: Attagene CIS-FACTORIAL HepG2 Assay for human Early Growth Response 1 (EGR1) (AID 2282938); settings: HepG2 Attagene CIS-FACTORIAL EGR reporter mRNA; actives raise or lower the signal
In short: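 Endpoint derived by bidirectional fitting versus DMSO vehicle. Method: cis-promoter reporter units transfected into HepG2, 24 h dosing, RNA isolation, RT-PCR with 6-FAM primer extension and HpaI digestion, then capillary electrophoresis fluorescence detection.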

[3] = ATG_M_19_CIS: Attagene CIS-FACTORIAL HepG2 Assay for M19 Transcription Factor (Internal Marker) (AID 2282939); settings: HepG2 Attagene CIS-FACTORIAL M19 internal marker reporter; actives raise or lower the signal
In short: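 Internal marker readout, fitted in both directions against DMSO, from HepG2 cells carrying transfected cis-element reporter constructs; RT-PCR and capillary electrophoresis of reporter mRNA after 24 h exposure.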

[4] = ATG_ERE_CIS: Attagene CIS-FACTORIAL HepG2 Assay for Estrogen Response Element (ERE) (AID 2282940); settings: HepG2 ERE cis-reporter, Attagene RNA transcript; actives raise or lower the signal
In short: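 After 24 h compound treatment, RNA from transfected HepG2 cells was reverse-transcribed, reporter cDNA PCR-amplified, FAM-labelled, HpaI-cut and resolved by capillary electrophoresis. ERE-driven cis reporter transcripts reflect endogenous factors; gain or loss scored against DMSO.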

[5] = ATG_Ets_CIS: Attagene CIS-FACTORIAL HepG2 Assay for human Erythroblast Transformation Specific (ETS) (AID 2282941); settings: HepG2 ETS cis-reporter transcription; AC50: actives raise or lower the signal unless noted; outcome: actives raise or lower the signal unless noted
In short: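 Endogenous transcription factor activity read as reporter mRNA via RT-PCR and capillary electrophoresis, with gain or loss fitted bidirectionally against DMSO. Human HepG2 liver cells, transiently transfected CIS reporter constructs, 24 h exposure.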

[6] = target: Hepatocyte nuclear factor 3-beta (Homo sapiens) (UniProt Q9Y261); test: ATG_FoxA2_CIS: Attagene CIS-FACTORIAL HepG2 Assay for human Forkhead box A2 (FOXA2) (AID 2282942); settings: HepG2 cis-reporter transcription factor activity, 24 h; actives raise or lower the signal
Chain of Hepatocyte nuclear factor 3-beta (Homo sapiens) (Q9Y261 whole entry, looked up): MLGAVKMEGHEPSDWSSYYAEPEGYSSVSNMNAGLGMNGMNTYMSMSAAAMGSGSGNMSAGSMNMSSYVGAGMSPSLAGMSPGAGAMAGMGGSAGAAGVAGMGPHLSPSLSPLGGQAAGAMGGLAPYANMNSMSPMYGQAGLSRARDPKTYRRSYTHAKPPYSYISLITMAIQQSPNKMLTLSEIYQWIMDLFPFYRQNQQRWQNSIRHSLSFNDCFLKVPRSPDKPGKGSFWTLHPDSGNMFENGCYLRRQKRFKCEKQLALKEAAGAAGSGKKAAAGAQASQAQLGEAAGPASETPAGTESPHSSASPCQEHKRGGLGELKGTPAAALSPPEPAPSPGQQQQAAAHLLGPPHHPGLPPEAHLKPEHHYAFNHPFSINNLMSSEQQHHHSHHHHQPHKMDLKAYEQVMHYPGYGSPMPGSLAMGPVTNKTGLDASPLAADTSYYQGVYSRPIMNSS
In short: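 Measured: reporter mRNA induction or loss in HepG2 transiently carrying multiple cis-regulated reporter units, 24 h after dosing. Quantified by RT-PCR plus capillary electrophoresis, normalised to DMSO.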

[7] = ATG_FoxO_CIS: Attagene CIS-FACTORIAL HepG2 Assay for human Forkhead box O (FoxO) (AID 2282943); settings: HepG2 Attagene cis-reporter, FoxO element, mRNA; actives raise or lower the signal
In short: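 HepG2 cells transiently transfected with cis-promoter-driven multiple reporter transcription units; 24 h after chemical dosing, reporter mRNA quantified by RT-PCR, fluorescent primer extension, HpaI digestion and capillary electrophoresis. Bidirectional fitting versus DMSO baseline.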

[8] = ATG_GATA_CIS: Attagene CIS-FACTORIAL HepG2 Assay for human GATA Binding Protein (AID 2282944); settings: HepG2 GATA cis-element reporter, Attagene multiplex mRNA; actives raise or lower the signal
In short: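 Reporter transcripts from a GATA cis-regulated unit, among multiplexed reporters in transfected HepG2 cells, were measured by RT-PCR with capillary electrophoresis after 24 h dosing. Induction or loss scored relative to DMSO.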

[9] = ATG_GLI_CIS: Attagene CIS-FACTORIAL HepG2 Assay for human Zinc Finger Protein GLI1 (AID 2282945); settings: HepG2, Attagene cis-factorial reporter mRNA, GLI element; actives raise or lower the signal
In short: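 HepG2 cells transiently transfected with cis-promoter multiplexed reporter units report endogenous transcription factor activity. After 24 h chemical exposure, reporter mRNA was quantified by RT-PCR, 6-FAM labelling, HpaI digestion and capillary electrophoresis, with bidirectional fitting against DMSO.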

[10] = target: Bile acid receptor (Homo sapiens) (UniProt Q96RI1); test: ATG_IR1_CIS: Attagene CIS-FACTORIAL HepG2 Assay for human Nuclear Receptor Subfamily 1 Group H Member 4 (NR1H4), IR1 submotif (AID 2282946); settings: IR1 reporter transcription, actives raise or lower the signal
Chain of Bile acid receptor (Homo sapiens) (Q96RI1 whole entry, looked up): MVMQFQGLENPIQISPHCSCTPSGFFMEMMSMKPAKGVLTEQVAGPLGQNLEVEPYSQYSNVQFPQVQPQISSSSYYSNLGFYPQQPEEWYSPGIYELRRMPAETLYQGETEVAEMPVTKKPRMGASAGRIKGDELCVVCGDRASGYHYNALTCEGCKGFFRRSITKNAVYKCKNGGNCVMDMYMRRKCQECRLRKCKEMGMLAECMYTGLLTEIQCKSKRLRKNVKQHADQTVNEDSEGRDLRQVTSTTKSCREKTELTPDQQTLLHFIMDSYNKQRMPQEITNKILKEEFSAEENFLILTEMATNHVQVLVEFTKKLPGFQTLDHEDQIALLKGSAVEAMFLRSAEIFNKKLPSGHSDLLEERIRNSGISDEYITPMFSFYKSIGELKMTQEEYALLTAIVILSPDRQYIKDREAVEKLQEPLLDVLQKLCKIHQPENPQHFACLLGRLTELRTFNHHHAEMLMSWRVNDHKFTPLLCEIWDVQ
In short: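 Readout: reporter transcript levels by RT-PCR with fluorescent capillary electrophoresis, from HepG2 cells transiently transfected with multiplexed cis-regulated reporters and dosed 24 h. Gain- or loss-of-signal fitted versus DMSO negative control.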

SMILES	outcome [1]	outcome [2]	outcome [3]	AC50 [4]	outcome [5]	outcome [6]	outcome [7]	outcome [8]	outcome [9]	outcome [10]	outcome [4]	AC50 [2]	AC50 [9]	AC50 [8]
CC(C)CCOCCC(C)C	inactive	inactive	inactive	26.8 µM (active)	inactive	inactive	inactive	inactive	inactive	inactive				
C[N+](C)(CCCNS(=O)(=O)CCC(F)(F)C(F)(F)C(F)(F)C(F)(F)C(F)(F)C(F)(F)F)CC(=O)[O-]	inactive	inactive	inactive	0.0122 µM (active)	inactive	inactive	inactive	inactive	inactive	inactive				
C=Cc1ccc(O)c(OC)c1	inactive	inactive	inactive		inactive	inactive	inactive	inactive	inactive	inactive	inactive			
Cc1cccc2c1ccc1ccccc12	inactive	inactive	inactive	10.2 µM (active)	inactive	inactive	inactive	inactive	inactive	inactive				
C=CCOCC(CO)(CO)CO	inactive	inactive	inactive		inactive	inactive	inactive	inactive	inactive	inactive	inactive			
O=C(F)C(F)(F)C(F)(F)C(F)(F)C(=O)F	inactive	inactive	inactive		inactive	inactive	inactive	inactive	inactive	inactive	inactive			
O=C1OC(=O)C(F)(F)C1(F)F	inactive	inactive	inactive		inactive	inactive	inactive	inactive	inactive	inactive	inactive			
Brc1ccc(Oc2ccc(Br)cc2Br)cc1	inactive	inactive	inactive		inactive	inactive	inactive	inactive	inactive	inactive	inactive			
CCc1cccc(CC)c1NC(=O)C(=O)O	inactive	inactive	inactive		inactive	inactive	inactive	inactive	inactive	inactive	inactive			
CCCCCCCCCCCCCCCC(=O)OC	inactive	inactive	inactive		inactive	inactive	inactive	inactive	inactive	inactive	inactive			
O=C(O)CN(CCCN(CC(=O)O)CC(=O)O)CC(=O)O	inactive		inactive		inactive	inactive	inactive	inactive	inactive	inactive	inactive	6.32 µM (active)		
COC(=O)C(F)(F)C(F)(F)C(F)(F)F	inactive	inactive	inactive		inactive	inactive	inactive	inactive	inactive	inactive	inactive			
O=C(F)C(F)(F)C(F)(F)C(F)(F)C(F)F	inactive	inactive	inactive		inactive	inactive	inactive	inactive	inactive	inactive	inactive			
CCCCCCc1ccc(N)cc1	inactive	inactive	inactive	5.06 µM (active)	inactive	inactive	inactive	inactive	inactive	inactive				
COC(O)c1ccccc1 (stereo not drawn)	inactive	inactive	inactive	18.1 µM (active)	inactive	inactive	inactive	inactive	inactive	inactive				
Cc1cc(C(=C2C=CC(=Nc3ccc(S(=O)(=O)O)cc3)C=C2)c2ccc(Nc3ccc(S(=O)(=O)O)cc3)cc2)cc(S(=O)(=O)O)c1N	inactive	inactive	inactive		inactive	inactive	inactive	inactive	inactive	inactive	inactive			
O=C(Nc1cccc([N+](=O)[O-])c1)c1cc2ccccc2cc1O	inactive	inactive	inactive	3.32 µM (active)	inactive	inactive	inactive	inactive	inactive	inactive				
Cn1sccc1=O	inactive		inactive		inactive	inactive	inactive	inactive		inactive	inactive	165 µM (active)	148 µM (active)	
CCc1ccccc1O	inactive	inactive	inactive		inactive	inactive	inactive	inactive	inactive	inactive	inactive			
CC1COCc2cc3c(cc21)C(C)(C)C(C)C3(C)C (stereo not drawn)	inactive		inactive		inactive	inactive	inactive		inactive	inactive	inactive	152 µM (active)		158 µM (active)
COc1cc(OC)nc(NC(=O)NS(=O)(=O)Nc2ccccc2C(=O)N(C)C)n1	inactive	inactive	inactive		inactive	inactive	inactive	inactive	inactive	inactive	inactive			
CCc1cccc(CC)c1N(COC)C(=O)CS(=O)(=O)O	inactive	inactive	inactive		inactive	inactive	inactive	inactive	inactive	inactive	inactive			
CCCCCCC(C)(C)C(=O)O	inactive		inactive	27.6 µM (active)	inactive	inactive	inactive	inactive	inactive	inactive		130 µM (active)		
O=C1c2ccc(O)c(O)c2C(=O)c2c(O)ccc(O)c21	inactive	inactive	inactive	13.6 µM (active)	inactive	inactive	inactive	inactive	inactive	inactive				

SMILES	outcome [1]	outcome [2]	outcome [3]	AC50 [4]	outcome [5]	outcome [6]	outcome [7]	outcome [8]	outcome [9]	outcome [10]	outcome [4]	AC50 [2]	AC50 [9]	AC50 [8]
CCCCc1ccc2ccccc2c1S(=O)(=O)O	inactive	inactive	inactive		inactive	inactive	inactive	inactive	inactive	inactive	inactive			
CC(=O)Nc1ccc(S(N)(=O)=O)cc1	inactive	inactive	inactive		inactive	inactive	inactive	inactive	inactive	inactive	inactive			
CCO[Si](CCC1CCC2OC2C1)(OCC)OCC (stereo not drawn)	inactive	inactive	inactive		inactive	inactive	inactive	inactive	inactive	inactive	inactive			
COCN(COC)c1nc(N(COC)COC)nc(N(COC)COC)n1	inactive	inactive	inactive	23.7 µM (active)	inactive		inactive	inactive	inactive	inactive				
CCC(=O)C=Cc1ccc(OC)cc1	inactive		inactive		inactive	inactive	inactive	inactive	inactive	inactive	inactive	100 µM (active)		
O=P(O)(O)CCC(F)(F)C(F)(F)C(F)(F)C(F)(F)C(F)(F)C(F)(F)C(F)(F)C(F)(F)F	inactive	inactive	inactive		inactive		inactive	inactive	inactive		inactive			
c1cc[nH]c1	inactive	inactive	inactive		inactive		inactive	inactive	inactive		inactive			
O=C(O)CCC(F)(F)C(F)(F)C(F)(F)C(F)(F)C(F)(F)C(F)(F)F	inactive	inactive	inactive		inactive	inactive	inactive	inactive	inactive	inactive	inactive			
Nc1cc(Cl)c(-c2cc(Cl)c(N)cc2Cl)cc1Cl	inactive	inactive	inactive		inactive	inactive	inactive	inactive	inactive	inactive	inactive			
COC(=O)CC(C(C)=O)C(=O)OC (stereo not drawn)	inactive	inactive	inactive		inactive	inactive	inactive	inactive	inactive	inactive	inactive			
CC(C)(C)c1ccc(CCC=O)cc1	inactive	inactive	inactive	144 µM (active)	inactive	inactive	inactive	inactive	inactive	inactive				
CCOCCOCC	inactive	inactive	inactive		inactive	inactive	inactive	inactive	inactive	inactive	inactive			
CCCCCCCCCCCCCCCCCC[N+](C)(C)Cc1ccccc1	inactive	inactive	inactive		inactive	inactive	inactive	inactive	inactive	inactive	inactive			
O=C(O)C(F)(F)OC(F)(F)C(F)(F)OC(F)(F)C(F)(F)OC(F)(F)C(F)(F)C(F)(F)C(F)(F)F	inactive		inactive		inactive		inactive	inactive	inactive	inactive	inactive	19.6 µM (active) and 25.7 µM (active)		76.5 µM (active)
Cc1cncc(C)c1	inactive	inactive	inactive		inactive		inactive	inactive	inactive		inactive			
CCCCCCCCC1CCC(=O)O1 (stereo not drawn)	inactive	inactive	inactive		inactive	inactive	inactive	inactive	inactive	inactive	inactive			
O=C1c2ccccc2C(=O)c2c(O)c(O)cc(O)c21	inactive	inactive	inactive	2.42 µM (active)	inactive	inactive	inactive	inactive	inactive	inactive				
CCCCCc1ccc(O)cc1	inactive	inactive	inactive	2.4 µM (active)	inactive		inactive	inactive	inactive					
OCC1CCC(CO)CC1 (stereo not drawn)	inactive	inactive	inactive	23.2 µM (active)	inactive		inactive	inactive	inactive	inactive				
Cc1ccc(N=Nc2c(O)ccc3ccccc23)c(C)c1	inactive	inactive	inactive	5.07 µM (active)	inactive	inactive	inactive	inactive	inactive	inactive				
O=C(OC(=O)C(F)(F)C(F)(F)F)C(F)(F)C(F)(F)F	inactive	inactive	inactive		inactive	inactive	inactive	inactive	inactive	inactive	inactive			
Nc1ccc(O)c(C(=O)O)c1	inactive	inactive	inactive	12.3 µM (active)	inactive		inactive	inactive	inactive					
CCCCCCCC(OC)OC	inactive	inactive	inactive		inactive	inactive	inactive	inactive	inactive	inactive	inactive			
C=CC(=O)OCCC(F)(F)C(F)(F)C(F)(F)C(F)(F)C(F)(F)C(F)(F)F	inactive	inactive	inactive	30.9 µM (active)	inactive	inactive	inactive	inactive	inactive	inactive				
